Test system: MAP3K11
Set-up: species or system human, MV4-11 + K-562 + COLO205 + SK-N-BE2 + OVCAR-8
Conditions: read-out: apparent Kd; compound concentrations:100 nM and 1000 nM (sheet 'Samples'); n = 1

| SMILES | potency estimated from few doses |
| --- | --- |
| NCCNS(=O)(=O)c1ccc(-c2ccnc3[nH]ccc23)cc1 [GSK977617A] | 1370 nM |
| O=C1NC(=O)C(N2CCc3ccccc32)=C1c1ccccc1Cl [SB-373598] | 1040 nM |
| Cl.Cl.NCC(C(=O)Nc1cc(Br)c(-c2ccnc3[nH]ccc23)s1)c1ccccc1.NCC(C(=O)Nc1cc(Br)c(-c2ccnc3[nH]ccc23)s1)c1ccccc1 (centres unmarked) [GSK1269851A] | 2030 nM |
| Cc1cccc(Nc2nc(N[C@H]3CCCC[C@H]3N)ncc2C(N)=O)c1.Cl [GSK986310C] | 1800 nM |

Test system: MAPK10
Set-up: species or system human, MV4-11 + K-562 + COLO205 + SK-N-BE2 + OVCAR-8
Conditions: read-out: apparent Kd; compound concentrations:100 nM and 1000 nM (sheet 'Samples'); n = 1

| SMILES | potency estimated from few doses |
| --- | --- |
| CC(C)N1CCC(n2cnc(-c3ccc(F)cc3)c2-c2ccnc(N)n2)CC1 [SB-223132] | 1330 nM |
| Cc1cccc(-c2nc(Nc3ccncc3)c3sccc3n2)n1 [GW869641X] | 1140 nM |
| CNC(=O)c1ccccc1Nc1nc(Nc2ccc(N3CCOCC3)cc2)ncc1Cl.Cl [GSK1576028A] | 60.1 nM |

Test system: MAPK14
Set-up: species or system human, MV4-11 + K-562 + COLO205 + SK-N-BE2 + OVCAR-8
Conditions: read-out: apparent Kd; compound concentrations:100 nM and 1000 nM (sheet 'Samples'); n = 1

| SMILES | potency estimated from few doses |
| --- | --- |
| Cl.NCc1ccc(-c2nc(-c3ccc(Cl)c(O)c3)c(-c3ccncc3)[nH]2)cc1 [SB-476429-A] | 113 nM |
| Cl.ON=C1CCc2cc(-c3nc(C4CCNCC4)[nH]c3-c3ccncc3)ccc21 [SB-614067-R] | 1160 nM |
| Cc1ccc2c(-c3ccncc3)c(-c3ccc(F)cc3)nn2c1.Cl [GW461484A] | 465 nM |

Test system: MAPKAPK2
Set-up: species or system human, MV4-11 + K-562 + COLO205 + SK-N-BE2 + OVCAR-8
Conditions: read-out: apparent Kd; compound concentrations:100 nM and 1000 nM (sheet 'Samples'); n = 1

| SMILES | potency estimated from few doses |
| --- | --- |
| Cl.NCc1ccc(-c2nc(-c3ccc(Cl)c(O)c3)c(-c3ccncc3)[nH]2)cc1 [SB-476429-A] | 94.8 nM |
| CC(C)N1CCC(n2cnc(-c3ccc(F)cc3)c2-c2ccnc(N)n2)CC1 [SB-223132] | 7.02 nM |
| Cl.ON=C1CCc2cc(-c3nc(C4CCNCC4)[nH]c3-c3ccncc3)ccc21 [SB-614067-R] | 874 nM |
| Cc1ccc2c(-c3ccncc3)c(-c3ccc(F)cc3)nn2c1.Cl [GW461484A] | 573 nM |

Test system: MARK4
Set-up: species or system human, MV4-11 + K-562 + COLO205 + SK-N-BE2 + OVCAR-8
Conditions: read-out: apparent Kd; compound concentrations:100 nM and 1000 nM (sheet 'Samples'); n = 1

| SMILES | potency estimated from few doses |
| --- | --- |
| O=C1NC(=O)C(N2CCc3ccccc32)=C1c1ccccc1Cl [SB-373598] | 884 nM |
| CNC(=O)c1ccccc1Nc1nc(Nc2ccc(N3CCOCC3)cc2)ncc1Cl.Cl [GSK1576028A] | 1370 nM |
| CN1C[C@@H]2Cn3c(c(C4=C(c5cn(C)c6ccccc56)C(=O)NC4=O)c4ccccc43)C[C@H]2C1.Cl [RO0320234-001] | 1210 nM |

Source: publication PMC11062922 (Nature Chemical Biology, 2023)
